The results in this text go back to PubChem BioAssay.

Structures are written as SMILES. Values joined by “and” are separate entries in the source; they are usually repeats but may differ in a detail not shown here. Equal values may be shown once. Active and inactive are the calls of the source. Unless noted, no rule for the calls is given here.

The first experiment is described as follows: inhibition of 3D7 malaria parasite growth – strain 3D7 (AID 2306).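 Also: 0% = DMSO wells and 100% = chloroquine plus artemisinin control wells.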 The conditions noted are these: P. falciparum 3D7 erythrocytic growth, LDH absorbance, 72 h; at 2 µM; stronger effect = higher value.
Turning to `CN(C)c1cc2c(Nc3ccc4nc(Cc5ccccc5)[nH]c4c3)ncnc2cn1`, the growth inhibition was 85% (active).
As to `Cc1ccc(O)cc1Nc1ccnc2cc(-c3ccccn3)ccc12`, the growth inhibition was 97% (active).
The same measure, in the same setting: in the case of `Nc1ncnc2occ(-c3ccc(NC(=O)Nc4cc(C(F)(F)F)ccc4F)cc3)c12` it was 99% (active).

The next experiment is described as follows: liver-stage malaria parasite growth inhibition, primary screen, cell-based, HepG2, luciferase luminescence, HepG2 viability (AID 624349; in the data active = parasite load remaining mostly below about 12%, no sharp cut-off; inactive = mostly above about 10%;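 also: 100% = mean of DMSO negative control wells on the same plate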). Conditions: P. berghei liver stage in HepG2, luciferase luminescence, concentration not given here; parasite load remaining: stronger effect = lower value; viability: measured here: HepG2 viability without parasites.
Turning to `Fc1ccc(-c2nc3n(c2-c2ccncc2)CCS3)cc1`, the parasite load remaining is 45.5% (inactive) and the viability is 65.6%.
As for `CN1C(=O)C(c2c[nH]c3ccccc23)=C(c2c[nH]c3ccccc23)C1=O`, the parasite load remaining was 34.8% (inactive) and the viability turned out to be 125%.
For `O=C1NC(=O)C(c2c[nH]c3ccccc23)=C1c1c[nH]c2ccccc12`, the viability is 162% and the parasite load remaining is 50.4% (inactive).
`COc1cc2ncn(-c3cc(OCc4ccccc4S(C)(=O)=O)c(C#N)s3)c2cc1OC`: the parasite load remaining was 28.4% (inactive) and the viability turned out to be 80.2%.
As for `COc1ccc(COc2ccc(Cc3cnc(N)nc3N)cc2OC)cc1`, the viability stood at 98.2% and the parasite load remaining is 13.9% (inactive).
The matching figures for `Cn1cc(C2=C(c3cn(CCCSC(=N)N)c4ccccc34)C(=O)NC2=O)c2ccccc21`: 73.7% and 30.4% (inactive).
Taken in the same sequence, the figures for `Nc1nccc(-c2c(-c3ccc(F)cc3)ncn2C2CCNCC2)n1` were 61.1% and 50.2% (inactive).

A short description of the next experiment: kinase inhibitors against Plasmodium liver-stage infection, cell-based, known kinase inhibitor set, luminescence, hepatoma host viability (AID 624392).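 Also: infected cells incubated roughly two days before readout.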 The conditions noted are these: Plasmodium liver stage in hepatoma cells, luciferase luminescence, concentration not given here; liver cell % of control: measured here: host liver cell viability; parasite % of control: stronger effect = lower value.
For `COc1ccc(Nc2ncc(-c3ccccc3)o2)cc1OC`, the parasite % of control is 101% (inactive) and the liver cell % of control came out at 152%.
Take `Fc1ccc(-c2nc3n(c2-c2ccncc2)CCS3)cc1`: the liver cell % of control was 122% and the parasite % of control is 126% (inactive).
The matching figures for `CCn1c(-c2nonc2N)nc2cnc(Oc3cccc(NC(=O)c4ccc(OCCN5CCOCC5)cc4)c3)cc21`: 80.1% and 42.7% (inactive).
As for `Cc1ccc(O)cc1Nc1ccnc2ccc(S(C)(=O)=O)cc12`, the parasite % of control is 60.9% (inactive) and the liver cell % of control is 79.8%.
As to `CN(C)c1cc2c(Nc3ccc4c(cnn4Cc4ccccc4)c3)ncnc2cn1`, the parasite % of control is 78.7% (inactive) and the liver cell % of control was found to be 130%.
As for `Cc1ccc2c(-c3ccnc(Nc4ccc5c(c4)OCCO5)n3)c(-c3ccc(C(F)(F)F)cc3)nn2n1`, the liver cell % of control was determined as 142% and the parasite % of control is 33.6% (inactive).
Taken in the same sequence, the figures for `Cc1ccc(NC(=O)c2ccoc2)cc1-c1ccc(C(=O)NCC2CC2)cc1` were 104% and 120% (inactive).
Taken in the same sequence, the figures for `O=C(Nc1n[nH]c2cc(-c3cc(F)ccc3F)ccc12)C1CC1` were 90.7% and 72.2% (inactive).
As to `NC(=O)c1ccc(-c2nc(-c3ccc4c(c3)OCO4)c(-c3ccccn3)[nH]2)cc1`, the parasite % of control is 99.9% (inactive) and the liver cell % of control came to 92.1%.
Turning to `CN(C)c1cc2c(Nc3ccc4nc(Cc5ccccc5)[nH]c4c3)ncnc2cn1`, the liver cell % of control is 154% and the parasite % of control is 105% (inactive).
Taken in the same sequence, the figures for `Cc1ccc(C(=O)NC2CCC2)cc1-c1ccc(C(=O)NCC2CC2)cc1` were 104% and 116% (inactive).
Taken in the same sequence, the figures for `CCNC(=O)O[C@H]1CN[C@H](C#Cc2cc3ncnc(Nc4ccc(OCc5cccc(F)c5)c(Cl)c4)c3s2)C1` were 105% and 113% (inactive).
The matching figures for `Cn1cc(C2=C(c3cn(CCCN)c4ccccc34)C(=O)NC2=O)c2ccccc21`: 148% and 23.2% (inactive).
With `COc1cc2ncn(-c3cc(O[C@H](C)c4ccccc4Cl)c(C(N)=O)s3)c2cc1OC`, the parasite % of control was 13.5% (active) and the liver cell % of control was found to be 137%.
Taken in the same sequence, the figures for `Clc1ccc(CNc2nccc(-c3cnn4ncccc34)n2)cc1` were 176% (inactive) and 78.2%.
Regarding `CN1C(=O)C(c2c[nH]c3ccccc23)=C(c2c[nH]c3ccccc23)C1=O`, the liver cell % of control came out at 87.4% and the parasite % of control is 30.7% (inactive).
Regarding `CCc1cccc(NC(=O)Nc2ccc(Oc3ccc4nc(NC(=O)OC)[nH]c4c3)cc2)c1`, the liver cell % of control was found to be 93.1% and the parasite % of control is 128% (inactive).
Taken in the same sequence, the figures for `O=C1NC(=O)C(c2c[nH]c3ccccc23)=C1c1c[nH]c2ccccc12` were 97.5% and 26.7% (inactive).
The matching figures for `COc1cc2ncn(-c3cc(OCc4ccccc4S(C)(=O)=O)c(C#N)s3)c2cc1OC`: 84.7% and 80.2% (inactive).
Taken in the same sequence, the figures for `Cn1cc(/C=C2\C(=O)Nc3cccnc32)c2ccccc21` were 210% and 18.2% (inactive).
Consider `COc1cc(N2CCN(C(C)C)CC2)ccc1Nc1nc(Nc2ccc(F)cc2C(N)=O)c2cc[nH]c2n1`, for which the liver cell % of control was found to be 64.4% and the parasite % of control is 792% (inactive).
Taken in the same sequence, the figures for `NC(=O)c1ccc2c(-c3ccnc(NCCCO)n3)c(-c3ccc(F)cc3)nn2c1` were 85.3% and 58.4% (inactive).
The matching figures for `Fc1ccc(-c2ncn(C3CCNCC3)c2-c2ccnc(Oc3ccc4c(c3)OCO4)n2)cc1`: 71.9% and 187% (inactive).
For `Fc1cccc(COc2ccc(Nc3ncnc4sc(-c5ccco5)cc34)cc2Cl)c1`, the liver cell % of control was found to be 85.8% and the parasite % of control is 129% (inactive).
The matching figures for `Cc1ccc(O)cc1Nc1ccnc2cc(-c3ccccn3)ccc12`: 100% and 65.6% (inactive).
For the compound `COc1ccc(-c2coc3ncnc(N)c23)cc1`, the parasite % of control is 116% (inactive) and the liver cell % of control was 92.2%.
The matching figures for `N#Cc1c(NC(=O)c2ccccc2F)sc2c1CCCC2`: 60.7% (inactive) and 160%.
Taken in the same sequence, the figures for `COc1ccc(-c2oc3ncnc(N)c3c2-c2ccc(NC(=O)Nc3cc(C(F)(F)F)ccc3F)cc2)cc1` were 186% (inactive) and 50%.
Taken in the same sequence, the figures for `CN(C)CCOc1ccc(-c2nc(-c3ccc4c(c3)CC/C4=N\O)c(-c3ccncc3)[nH]2)cc1` were 215% (inactive) and 69.4%.
For `COc1ccc(COc2ccc(Cc3cnc(N)nc3N)cc2OC)cc1`, the parasite % of control is 45.5% (inactive) and the liver cell % of control came out at 99.1%.
The matching figures for `CS(=O)(=O)Nc1ccc(-c2ccc3c(NC(=O)C4CC4)n[nH]c3c2)cc1`: 96.9% (inactive) and 98.9%.
Taken in the same sequence, the figures for `Cn1cc(C2=C(c3c4n(c5ccccc35)CCC(CN)C4)C(=O)NC2=O)c2ccccc21` (stereo not drawn) were 50.7% (inactive) and 84.3%.
As to `Cn1cc(C2=C(c3cn(CCCSC(=N)N)c4ccccc34)C(=O)NC2=O)c2ccccc21`, the parasite % of control is 330% (inactive) and the liver cell % of control was determined as 100%.
Taken in the same sequence, the figures for `Fc1ccc(-c2c(-c3ccncc3)nc3n2CCS3)cc1` were 89.2% (inactive) and 113%.
On to `Cc1cc(O)cc(C)c1/C=C/c1cncc(C(=O)N(C)C)c1`, for which the parasite % of control is 96.9% (inactive) and the liver cell % of control was determined as 97.7%.
The matching figures for `CS(=O)(=O)CCNCc1nc(-c2ccc3ncnc(Nc4ccc(F)c(Cl)c4)c3c2)cs1`: 148% (inactive) and 103%.
With `Nc1ncnc2occ(-c3ccc(NC(=O)Nc4cc(C(F)(F)F)ccc4F)cc3)c12`, the parasite % of control is 12.5% (inactive) and 10.2% (inactive); the liver cell % of control was 62.2% and 49.5%.
`Nc1nccc(-c2c(-c3ccc(F)cc3)ncn2C2CCNCC2)n1`: the parasite % of control was 77.2% (inactive) and 61.2% (inactive); the liver cell % of control was 79.4% and 93.7%.

Broadly, the viability is a read-out of living cells in per cent, often relative to untreated cells.
